Results published in the supplement of paper PMC8975748.
Counter-ions that a name gives are not always drawn.

tested on: Saccharomyces cerevisiae BY4741 SeMeCo community; assay: z-score of subpopulation abundance vs DMSO median, subpopulation auxotrophic for HU; higher = larger share of this subpopulation than in DMSO controls; conditions: 10 µM; 24 h; SM minimal medium; subpopulation (auxotrophy): HU
Method: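 Fluorescent four-plasmid SeMeCo (self-establishing metabolically cooperating S. cerevisiae BY4741 community; plasmids pH-mRuby2, pL-mWasabi, pU-eCFP, pM-TagRFP657) was grown 24 h in minimal SM medium with each Selleck FDA-approved drug at 10 µM in 384-well plates. Cells were fixed and imaged by high-content confocal microscopy. For each auxotrophic subpopulation (and the prototroph), a z-score gives the deviation from the DMSO vehicle-control population median.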

SMILES | z-score of subpopulation abundance
CC(C)(C)CC(C)(C)c1ccc(OCCOCC[N+](C)(C)Cc2ccccc2)cc1 [Benzethonium Chloride] | 0.13
CCCCC(=O)O[C@H]1CC[C@H]2[C@@H]3CCc4cc(O)ccc4[C@H]3CC[C@]12C [Estradiol valerate] | -0.05
Cc1c(-c2ccc(O)cc2)n(Cc2ccc(OCCN3CCCCCC3)cc2)c2ccc(O)cc12 [Bazedoxifene Acetate] | -1.12
CN[C@H]1C(=O)N[C@@H]2Cc3ccc(cc3)Oc3cc4cc(c3O[C@@H]3O[C@H](C(=O)O)[C@@H](O)[C@H](O)[C@H]3NC(=O)CCCCCCCCC(C)C)Oc3ccc(cc3Cl)[C@@H](O)[C@@H]3NC(=O)[C@H](NC(=O)[C@@H]4NC(=O)[C@@H](NC2=O)c2cc(cc(O)c2Cl)Oc2cc1ccc2O)c1ccc(O)c(c1)-c1c(O[C@H]2O[C@H](CO)[C@@H](O)[C@H](O)[C@@H]2O)cc(O)cc1[C@@H](C(=O)NCCCN(C)C)NC3=O [Dalbavancin] | 3.63
O=C1Nc2ccccc2C1=O [Isatin] | 0.91
Clc1ccc(COC(Cn2ccnc2)c2ccc(Cl)cc2Cl)c(Cl)c1 (stereo not given) [Miconazole Nitrate] | 15.7
COc1ccc(CN2CCN(C(c3ccc(F)cc3)c3ccc(F)cc3)CC2)c(OC)c1OC [Lomerizine 2HCl] | 0.22
N[C@@H]1CCCCN(c2c(F)cc3c(=O)c(C(=O)O)cn(C4CC4)c3c2Cl)C1 [Besifloxacin HCl] | 0.44
CC1=C(C(=O)O)N2C(=O)[C@@H](NC(=O)[C@H](N)C3=CCC=CC3)[C@H]2SC1 [Cefradine] | -0.92
CC1(C)S[C@@H]2[C@H](NC(=O)Cc3ccccc3)C(=O)N2[C@H]1C(=O)O [Penicillin G Sodium] | -0.78
Cc1cc(C)nc(NS(=O)(=O)c2ccc(N)cc2)n1 [Sulfamethazine] | -0.43
C[C@]12CC[C@@H]3c4ccc(OS(=O)(=O)O)cc4CC[C@H]3[C@@H]1CCC2=O [Estropipate] | -0.17
COC(=O)Nc1nc2cc(C(=O)c3ccccc3)ccc2[nH]1 [Mebendazole] | 1.39
O=C1CCc2ccc(OCCCCN3CCN(c4cccc(Cl)c4Cl)CC3)cc2N1 [Aripiprazole] | 1.26
CCCCCCCCOc1ccccc1C(=O)Nc1ccc(C(=O)OCC[N+](C)(CC)CC)cc1 [Otilonium Bromide] | 3.65
CCOc1cc(N)c(Cl)cc1C(=O)NCC1CN(Cc2ccc(F)cc2)CCO1 (stereo not given) [Mosapride Citrate] | 0.11
COc1ccc(Cl)cc1C(=O)NCCc1ccc(S(=O)(=O)NC(=O)NC2CCCCC2)cc1 [Glyburide (Glibenclamide)] | -0.2
Cc1ccc2c(Cl)cc(Cl)c(O)c2n1 [Chlorquinaldol] | 7.3
COc1cccc2c1C(=O)c1c(O)c3c(c(O)c1C2=O)C[C@@](O)(C(=O)CO)C[C@@H]3O[C@H]1C[C@H](N)[C@@H](O)[C@H](C)O1 [Epirubicin HCl] | 3.44
O=C(O)C1=C(CSc2nnnn2CS(=O)(=O)O)CS[C@@H]2[C@H](NC(=O)[C@H](O)c3ccccc3)C(=O)N12 [Cefonicid sodium] | 0.75

SMILES | z-score of subpopulation abundance
CN(C)C[C@@H]1CCn2cc(c3ccccc32)C2=C(C(=O)NC2=O)c2cn(c3ccccc23)CCO1 | -0.03
CCCCCNC(=N)N/N=C/c1c[nH]c2ccc(OC)cc12 [Tegaserod Maleate] | 0.48
CC(C)[C@H](N)C(=O)OCC(CO)OCn1cnc2c(=O)[nH]c(N)nc21 (stereo not given in full) [Valganciclovir HCl] | -0.15
C[C@H](NCc1ccc(OCc2cccc(F)c2)cc1)C(N)=O [Safinamide Mesylate] | 0.27
CO/N=C(\C(=O)N[C@@H]1C(=O)N2C(C(=O)O)=C(CSc3nc(C)c(CC(=O)O)s3)CS[C@H]12)c1csc(N)n1 [Cefodizime Sodium] | 0.66
C=CCCCCCCCCC(=O)[O-].C=CCCCCCCCCC(=O)[O-].[Zn+2] [Zinc Undecylenate] | 2.38
c1ccc2[nH]c(-c3cscn3)nc2c1 [Thiabendazole] | -0.69
CCOc1ccc2nc3cc(N)ccc3c(N)c2c1 [Ethacridine lactate monohydrate] | -8.09
Cc1c(S(=O)(=O)O)oc2c1C(=O)C(=O)c1c-2ccc2c1CCCC2(C)C [Tanshinone IIA sulfonate (sodium)] | -2.62
CC1(C)S[C@@H]2[C@H](NC(=O)COc3ccccc3)C(=O)N2[C@H]1C(=O)O [Penicillin V potassium salt] | 0.49
O=c1[nH]c(=O)n([C@H]2C[C@H](O)[C@@H](CO)O2)cc1I [Idoxuridine] | -0.23
CC[C@H]1OC(=O)[C@H](C)[C@@H](O[C@H]2C[C@@](C)(OC)[C@@H](O)[C@H](C)O2)[C@H](C)[C@@H](O[C@@H]2O[C@H](C)C[C@H](N(C)C)[C@H]2O)[C@](C)(O)C[C@@H](C)C(=O)[C@H](C)[C@H]2OC(=O)O[C@@]21C [Erythromycin Cyclocarbonate] | 0.76
CCN(CC)CCOc1ccc2c(c1)C(=O)c1cc(OCCN(CC)CC)ccc1-2 [Tilorone dihydrochloride] | 0.05
CC(=O)NC[C@H]1CN(c2ccc(N3CCOCC3)c(F)c2)C(=O)O1 [Linezolid] | -0.11
Clc1ccc(C(Cn2ccnc2)OCc2csc3c(Cl)cccc23)c(Cl)c1 (stereo not given) [Sertaconazole nitrate] | 14.5
CCCNC(C)C(=O)Nc1ccccc1C (stereo not given) [Prilocaine] | 0.57
CO[C@@]1(NC(=O)CSC[C@@H](N)C(=O)O)C(=O)N2C(C(=O)O)=C(CSc3nnnn3C)CS[C@@H]21 [Cefminox Sodium] | 0.16
CN(C)CCOc1ccc(/C(=C(/CCCl)c2ccccc2)c2ccccc2)cc1 [Toremifene Citrate] | 2.51
CC1(C)S[C@@H]2[C@H](NC(=O)[C@H](N)c3ccc(O)cc3)C(=O)N2[C@H]1C(=O)O [Amoxicillin] | 0.65
C[C@]12CCC(=O)C=C1[C@@H]1C[C@@H]1[C@H]1[C@@H]3[C@@H]4C[C@@H]4[C@@]4(CCC(=O)O4)[C@@]3(C)CC[C@@H]12 [Drospirenone] | 0.03
